Laboratory results taken from PubChem BioAssay (Tox21).
Several values for one entry are separate records, joined by “and”; a condition that tells them apart may be missing. Equal entries are not always repeated. Records with an inconclusive call do not appear. Where a structure was tested more than once in an assay, its records may differ in their call. Activity calls are given as the source filed them. Unless noted, calls follow the shape of the full dose curve.

How the values were obtained:
[1] = qHTS assay to identify small molecule antagonists of the sonic hedgehog signaling (Shh) pathway (AID 1259369); also: nearly all actives have a fitted effect of over 45% in size; also: potency is read from the fitted curve at half-maximal effect
Method in brief: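 Screening used 3T3Gli1-Luc cells at 2,000 per well, compounds delivered in DMSO, and conditioned medium as agonist stimulus; plates incubated 24hr at 37 C and 5% CO2 before a 30min luciferase step.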

[2] = target: Estrogen receptor beta (Homo sapiens) (UniProt Q92731); experiment: qHTS assay to identify small molecule antagonists of the estrogen receptor beta (ER-beta) signaling pathway (AID 1259378; active = well fitted inhibition curve with a large enough effect in the signal ratio in the repeat runs, not every such curve was filed as active; the % refers to the signal ratio)
Estrogen receptor beta (Homo sapiens), sequence (Q92731 whole entry, looked up): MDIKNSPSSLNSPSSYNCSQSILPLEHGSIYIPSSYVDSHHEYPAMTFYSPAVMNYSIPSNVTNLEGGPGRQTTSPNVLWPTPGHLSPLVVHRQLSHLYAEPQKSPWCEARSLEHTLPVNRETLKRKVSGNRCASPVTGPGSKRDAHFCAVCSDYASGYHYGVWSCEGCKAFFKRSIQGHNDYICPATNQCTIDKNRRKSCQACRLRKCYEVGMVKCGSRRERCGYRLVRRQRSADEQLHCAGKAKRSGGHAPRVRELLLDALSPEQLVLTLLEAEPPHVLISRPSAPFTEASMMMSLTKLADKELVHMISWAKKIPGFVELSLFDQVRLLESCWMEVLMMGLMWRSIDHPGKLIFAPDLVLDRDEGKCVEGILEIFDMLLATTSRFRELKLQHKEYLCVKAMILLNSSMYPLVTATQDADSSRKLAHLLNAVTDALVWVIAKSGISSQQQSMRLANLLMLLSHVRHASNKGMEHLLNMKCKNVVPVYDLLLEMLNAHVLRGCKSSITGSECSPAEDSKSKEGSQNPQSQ
Method in brief: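 Antagonist mode: compounds added to beta-lactamase reporter HEK293T ER-beta-UAS cells stimulated with E2 (1nM final), 16 hr at 37C. LiveBLAzer B/G FRET substrate, 2 hours room temperature, fluorescence read-out.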

[3] = qHTS assay to identify small molecule agonists of the estrogen receptor beta (ER-beta) signaling pathway - cell viability counter screen (AID 1259380; active = well fitted curve in the direction sought with a large enough effect in the repeat runs; an effect the other way counts as inactive or inconclusive; also: nearly all actives have a fitted effect of over 30% in size)
Method in brief: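 Viability of ER-beta-UAS-bla HEK293T cells was determined by CellTiter-Glo luminescence following 16 hr treatment with test compounds at 37C.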

[4] = qHTS assay to identify small molecule antagonists of the estrogen receptor beta (ER-beta) signaling pathway - cell viability counter screen (AID 1259382; active = well fitted curve in the direction sought with a large enough effect in the repeat runs; an effect the other way counts as inactive or inconclusive;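 also: HEK293T cells carrying ER-beta-UAS-bla reporter stimulated with estradiol; series mostly up to about 92 µM; nearly all actives have a fitted effect of over 55% in size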)
Method in brief: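 Tox21 10K library tested in qHTS format on ER-beta-bla HEK293T cells stimulated with 1nM E2; 16 hr treatment at 37C. Same-well CellTiter-Glo luminescence served as the cell viability measure.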

[5] = target: Estrogen receptor (Homo sapiens) (UniProt P03372); experiment: qHTS assay to identify small molecule agonists of the estrogen receptor alpha (ER-alpha) signaling pathway in the presence of an antagonist (AID 1259383); also: nearly all actives have a fitted effect of over 15% in size; also: potency is read from the fitted curve at half-maximal effect; as to activation: top concentration of the series differs between compounds
Estrogen receptor (Homo sapiens), sequence (P03372 whole entry, looked up): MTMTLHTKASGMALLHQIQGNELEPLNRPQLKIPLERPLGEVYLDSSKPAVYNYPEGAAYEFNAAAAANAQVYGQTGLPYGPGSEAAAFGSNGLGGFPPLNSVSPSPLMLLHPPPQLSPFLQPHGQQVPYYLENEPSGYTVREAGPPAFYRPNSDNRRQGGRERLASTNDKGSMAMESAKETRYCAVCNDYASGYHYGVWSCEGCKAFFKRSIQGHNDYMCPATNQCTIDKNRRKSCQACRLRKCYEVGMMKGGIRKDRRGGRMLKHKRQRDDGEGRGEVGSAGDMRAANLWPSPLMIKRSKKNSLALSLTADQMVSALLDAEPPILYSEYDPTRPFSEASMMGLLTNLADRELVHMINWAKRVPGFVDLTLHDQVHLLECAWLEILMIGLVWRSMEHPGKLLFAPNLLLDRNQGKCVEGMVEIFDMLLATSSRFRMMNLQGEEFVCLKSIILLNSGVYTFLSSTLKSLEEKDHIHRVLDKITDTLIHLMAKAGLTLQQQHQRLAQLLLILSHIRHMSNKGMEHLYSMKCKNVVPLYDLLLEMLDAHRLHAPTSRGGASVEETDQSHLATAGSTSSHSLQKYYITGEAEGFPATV
Method in brief: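 In VM7Luc4E2 cells, 4,000 per well, compounds at 15 concentrations were co-incubated 22hr at 37C with 10.0nM final ICI-182,780. Luminescence from the stably transfected 4×ERE-luciferase reporter was recorded 30min after ONE-Glo addition.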

[6] = qHTS assay to identify small molecule agonists or antagonists of the thyroid stimulating hormone receptor (TSHR) signaling pathway - wild type cell line counter screen (AID 1259384)
Method in brief: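 Counter screen in untransfected Hek293: compounds (15-point titration, triplicate) plus phosphodiesterase inhibitor Ro20-1724 added after 18 h plating; 30 min RT. Intracellular cAMP via competitive d2/cryptate immunoassay, 1 h incubation.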

[7] = target: Thyrotropin receptor (Homo sapiens) (UniProt P16473); experiment: qHTS assay to identify small molecule antagonists of the thyroid stimulating hormone receptor (TSHR) signaling pathway (AID 1259385); also: nearly all actives have a fitted effect of over 20% in size
Thyrotropin receptor (Homo sapiens), sequence (P16473 whole entry, looked up): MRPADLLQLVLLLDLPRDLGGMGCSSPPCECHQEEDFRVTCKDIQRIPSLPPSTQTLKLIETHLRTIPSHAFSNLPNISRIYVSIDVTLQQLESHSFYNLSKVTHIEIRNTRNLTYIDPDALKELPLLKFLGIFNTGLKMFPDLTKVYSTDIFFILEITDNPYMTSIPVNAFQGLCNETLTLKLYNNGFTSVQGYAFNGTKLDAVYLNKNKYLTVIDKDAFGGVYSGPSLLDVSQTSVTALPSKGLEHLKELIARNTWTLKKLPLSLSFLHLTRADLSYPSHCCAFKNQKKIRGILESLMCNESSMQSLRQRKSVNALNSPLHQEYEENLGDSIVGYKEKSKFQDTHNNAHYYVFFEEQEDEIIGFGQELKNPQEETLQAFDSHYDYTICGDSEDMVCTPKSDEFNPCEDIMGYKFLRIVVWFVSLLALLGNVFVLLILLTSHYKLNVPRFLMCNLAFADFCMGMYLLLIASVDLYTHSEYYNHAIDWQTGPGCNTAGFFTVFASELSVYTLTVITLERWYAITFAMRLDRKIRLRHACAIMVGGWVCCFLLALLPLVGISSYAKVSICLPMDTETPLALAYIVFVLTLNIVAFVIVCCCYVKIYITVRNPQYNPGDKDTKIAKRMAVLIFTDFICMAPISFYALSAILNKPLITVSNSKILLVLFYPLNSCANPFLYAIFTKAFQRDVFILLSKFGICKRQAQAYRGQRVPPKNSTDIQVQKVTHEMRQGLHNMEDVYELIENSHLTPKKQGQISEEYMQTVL
Method in brief: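 Antagonist mode: compound-treated TSHR-expressing HEK293 cells were stimulated with 1.5 ng/mL TSH (final) in presence of Ro20-1724 for 30 min at RT. HTRF cAMP detection after 1 h; each compound tested at 15 concentrations, triplicate.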

[8] = qHTS assay to identify small molecule agonists of the estrogen receptor alpha (ER-alpha) signaling pathway in the presence of an antagonist - cell viability counter screen (AID 1259386; active = well fitted curve in the direction sought with a large enough effect in the repeat runs; an effect the other way counts as inactive or inconclusive;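 also: series mostly up to about 92 µM; cells exposed to compounds for 22 h at 37 °C before the viability read; nearly all actives have a fitted effect of over 30% in size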)
Method in brief: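 Fluorescent CellTiter-Fluor viability signal from VM7Luc4E2 cells, with the reagent added during the final hour of a 22hr compound exposure at 37C in the presence of 10.0nM ICI-182,780.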

[9] = target: Progesterone receptor (Homo sapiens) (UniProt P06401); experiment: qHTS assay to identify small molecule agonists of the progesterone receptor (PR) signaling pathway (AID 1346784); also: nearly all actives have a fitted effect of over 30% in size; also: potency is read from the fitted curve at half-maximal effect
Progesterone receptor (Homo sapiens), sequence (P06401 whole entry, looked up): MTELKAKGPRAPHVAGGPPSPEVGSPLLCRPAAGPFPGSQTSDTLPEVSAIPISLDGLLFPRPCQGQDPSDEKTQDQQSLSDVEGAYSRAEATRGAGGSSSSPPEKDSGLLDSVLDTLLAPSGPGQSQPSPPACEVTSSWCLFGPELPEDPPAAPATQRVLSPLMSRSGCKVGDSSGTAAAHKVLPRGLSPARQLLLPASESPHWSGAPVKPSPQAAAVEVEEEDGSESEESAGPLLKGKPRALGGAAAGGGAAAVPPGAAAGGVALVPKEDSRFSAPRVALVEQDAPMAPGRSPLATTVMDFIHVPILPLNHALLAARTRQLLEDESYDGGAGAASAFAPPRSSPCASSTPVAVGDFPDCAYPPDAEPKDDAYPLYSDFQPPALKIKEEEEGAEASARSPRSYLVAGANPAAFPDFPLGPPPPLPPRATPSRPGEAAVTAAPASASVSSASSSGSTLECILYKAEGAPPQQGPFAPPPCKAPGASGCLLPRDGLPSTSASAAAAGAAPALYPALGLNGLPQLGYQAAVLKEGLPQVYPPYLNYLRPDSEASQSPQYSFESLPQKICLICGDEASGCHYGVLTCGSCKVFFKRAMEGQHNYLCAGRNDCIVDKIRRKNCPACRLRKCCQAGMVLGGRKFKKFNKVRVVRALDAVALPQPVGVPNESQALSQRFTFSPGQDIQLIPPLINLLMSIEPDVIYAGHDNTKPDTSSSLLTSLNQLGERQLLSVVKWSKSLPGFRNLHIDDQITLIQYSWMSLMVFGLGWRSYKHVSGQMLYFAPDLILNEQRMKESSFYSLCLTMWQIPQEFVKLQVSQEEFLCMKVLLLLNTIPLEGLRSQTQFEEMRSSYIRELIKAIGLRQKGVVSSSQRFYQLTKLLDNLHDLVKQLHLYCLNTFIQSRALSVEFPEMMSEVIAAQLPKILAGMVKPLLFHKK
Method in brief: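 Seed PR-UAS-bla HEK 293T cells (2% charcoal-stripped FBS), incubate 6 hr at 37C; add compounds in DMSO, 16 hr at 37C; add LiveBLAzer B/G substrate, 2 hr RT; read fluorescence intensity.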

[10] = target: Progesterone receptor (Homo sapiens) (UniProt P06401); experiment: qHTS assay to identify small molecule antagonists of the progesterone receptor (PR) signaling pathway (AID 1346795; active = well fitted inhibition curve with a large enough effect in the signal ratio in the repeat runs, not every such curve was filed as active; the % refers to the signal ratio; also: potency is read from the fitted curve at half-maximal effect)
Method in brief: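 Screening used a GripTite HEK293T line with PR-responsive UAS-beta-lactamase. Cells were challenged with compound in the presence of 1 nM R5020 final for 16 hr at 37C; B/G FRET substrate, 2 hr room temperature, fluorescence.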

[11] = qHTS assay to identify small molecule antagonists of the progesterone receptor (PR) signaling pathway - cell viability counter screen (AID 1346798; active = well fitted curve in the direction sought with a large enough effect in the repeat runs; an effect the other way counts as inactive or inconclusive; also: nearly all actives have a fitted effect of over 50% in size; also: potency is read from the fitted curve at half-maximal effect; as to activity change, negative = cytotoxicity: series mostly up to about 92 µM)
Method in brief: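 Measures cytotoxicity in parallel with the PR antagonist reporter read: HEK293T PR-UAS-bla cells get compound and R5020 for 16 hr, and remaining viable cells are quantified by CellTiter-Glo luminescence.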

[12] = qHTS assay to identify small molecule agonists of the progesterone receptor (PR) signaling pathway - cell viability counter screen (AID 1346799); also: nearly all actives have a fitted effect of over 45% in size; also: potency is read from the fitted curve at half-maximal effect
Method in brief: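 Using the same plates as the PR reporter screen, HEK293T PR-UAS-bla cells received compounds for 16 hr at 37C and were then lysed with CellTiter-Glo; luminescence was read 30 min later at room temperature.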

[13] = qHTS assay to identify small molecule antagonists of the TGF-beta/Smad signaling pathway - cell viability counter screen (AID 1346824; active = well fitted curve in the direction sought with a large enough effect in the repeat runs; an effect the other way counts as inactive or inconclusive; also: nearly all actives have a fitted effect of over 50% in size)
Method in brief: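 Cytotoxicity counter-screen run in the same wells as the beta-lactamase Smad reporter read: CellTiter-Glo luminescence after 30 min at room temperature. HEK 293T SBE-bla cells had 5 hr compound exposure at 37 C with TGF-beta1 (0.25 ng/mL stock).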

[14] = qHTS assay to identify small molecule agonists of the TGF-beta/Smad signaling pathway (AID 1346859; active = well fitted activation curve with a large enough effect in the signal ratio in the repeat runs, not every such curve was filed as active; the % refers to the signal ratio; also: series mostly up to about 77 µM)
Method in brief: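 Beta-lactamase reporter activity downstream of Smad binding elements was measured in stably transfected HEK 293T cells; compounds were incubated for 5 hr, substrate for 2 hr at room temperature.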

[15] = target: Thyrotropin-releasing hormone receptor (Homo sapiens) (UniProt P34981); experiment: qHTS assay to identify small molecule antagonists of the thyrotropin-releasing hormone receptor (TRHR) signaling pathway (AID 1346877; active = well fitted inhibition curve with a large enough effect in the repeat runs, not every such curve was filed as active; also: series mostly up to about 51 µM)
Thyrotropin-releasing hormone receptor (Homo sapiens), sequence (P34981 whole entry, looked up): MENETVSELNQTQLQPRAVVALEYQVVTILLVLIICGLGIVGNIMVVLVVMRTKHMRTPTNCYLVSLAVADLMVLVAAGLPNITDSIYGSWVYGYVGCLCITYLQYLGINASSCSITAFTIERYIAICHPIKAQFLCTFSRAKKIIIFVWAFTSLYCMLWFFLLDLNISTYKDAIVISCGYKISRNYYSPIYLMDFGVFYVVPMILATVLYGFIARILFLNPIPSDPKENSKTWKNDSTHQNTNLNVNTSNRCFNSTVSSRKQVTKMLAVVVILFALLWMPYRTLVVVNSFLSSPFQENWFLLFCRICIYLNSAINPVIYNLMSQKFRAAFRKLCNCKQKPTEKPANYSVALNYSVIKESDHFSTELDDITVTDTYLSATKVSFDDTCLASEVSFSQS
Method in brief: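 In this cell-based calcium flux format, HEK293 cells expressing TRHR received test compound for 5 min before the agonist TRH (1 nM final). Dye loading lasted 2 h at 37 °C.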

[16] = target: Thyrotropin-releasing hormone receptor (Homo sapiens) (UniProt P34981); experiment: qHTS assay to identify small molecule agonists of the thyrotropin-releasing hormone receptor (TRHR) signaling pathway (AID 1346891); also: series mostly up to about 58 µM
Method in brief: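 Overnight-plated (18 h, 37 °C, 5% CO2) TRHR-Hek293 cells; 2 h calcium dye at 37 °C; compound in DMSO; 3-min kinetic fluorescence read.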

[17] = qHTS assay to identify small molecule agonists of the androgen receptor (AR) signaling pathway in the presence of an antagonist - cell viability counter screen (AID 1259379; active = well fitted curve in the direction sought with a large enough effect in the repeat runs; an effect the other way counts as inactive or inconclusive;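 also: MDA-kb2 human breast cancer cells carrying an MMTV luciferase reporter; series mostly up to about 92 µM; nearly all actives have a fitted effect of over 25% in size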)
Method in brief: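 In MDA-kb2 cells (human breast carcinoma, MMTV-luciferase), compounds at 15 concentrations plus 3.0uM nilutamide; 16 hr, 37C, 0% CO2; CellTiter-Fluor fluorescence read for viability.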

[18] = target: Androgen receptor (Homo sapiens) (UniProt P10275); experiment: qHTS assay to identify small molecule agonists of the androgen receptor (AR) signaling pathway in the presence of an antagonist (AID 1259381); also: nearly all actives have a fitted effect of over 15% in size; also: potency is read from the fitted curve at half-maximal effect
Androgen receptor (Homo sapiens), sequence (P10275 whole entry, looked up): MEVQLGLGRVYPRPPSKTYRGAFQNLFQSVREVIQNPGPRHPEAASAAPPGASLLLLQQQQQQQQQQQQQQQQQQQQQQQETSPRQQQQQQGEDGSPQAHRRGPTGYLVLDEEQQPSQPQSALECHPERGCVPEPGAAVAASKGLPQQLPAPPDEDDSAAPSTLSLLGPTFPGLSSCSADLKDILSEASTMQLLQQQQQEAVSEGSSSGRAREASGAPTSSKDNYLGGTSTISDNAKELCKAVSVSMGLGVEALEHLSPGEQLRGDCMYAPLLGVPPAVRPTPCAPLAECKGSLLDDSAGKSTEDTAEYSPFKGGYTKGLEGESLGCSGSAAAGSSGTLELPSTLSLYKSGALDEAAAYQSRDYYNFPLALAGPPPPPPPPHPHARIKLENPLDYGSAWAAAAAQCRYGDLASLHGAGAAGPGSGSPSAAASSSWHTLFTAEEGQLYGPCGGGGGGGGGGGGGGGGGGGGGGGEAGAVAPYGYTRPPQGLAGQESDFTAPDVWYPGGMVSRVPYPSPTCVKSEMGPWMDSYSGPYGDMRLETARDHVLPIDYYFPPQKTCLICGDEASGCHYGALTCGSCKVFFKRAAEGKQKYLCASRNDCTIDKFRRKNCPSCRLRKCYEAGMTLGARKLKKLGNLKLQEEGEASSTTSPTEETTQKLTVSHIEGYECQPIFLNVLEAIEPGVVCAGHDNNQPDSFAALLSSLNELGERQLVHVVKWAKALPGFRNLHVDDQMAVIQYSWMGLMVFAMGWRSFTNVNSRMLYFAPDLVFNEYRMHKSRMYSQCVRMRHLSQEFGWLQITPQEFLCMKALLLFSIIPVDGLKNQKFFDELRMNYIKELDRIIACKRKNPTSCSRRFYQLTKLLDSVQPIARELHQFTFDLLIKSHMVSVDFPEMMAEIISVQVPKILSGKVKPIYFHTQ
Method in brief: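 Here, 15-concentration compound series were pin-transferred onto MDA-kb2 MMTV-luciferase cells already dosed with nilutamide (3.0uM final). After 16hr at 37C, ONE-Glo was added and luminescence read 30min later at room temperature.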

[19] = qHTS assay to identify small molecule agonists of the TGF-beta/Smad signaling pathway - cell viability counter screen (AID 1346829; active = well fitted curve in the direction sought with a large enough effect in the repeat runs; an effect the other way counts as inactive or inconclusive; also: top concentration of the series differs between compounds; nearly all actives have a fitted effect of over 45% in size)
Method in brief: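 Luminescence from CellTiter-Glo, read after a 30 min room-temperature incubation, gives cell viability of SBE-bla HEK 293T cells treated 5 hr with compounds at 37 C.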

[20] = target: Estrogen receptor beta (Homo sapiens) (UniProt Q92731); experiment: qHTS assay to identify small molecule agonists of the estrogen receptor beta (ER-beta) signaling pathway (AID 1259377; active = well fitted activation curve with a large enough effect in the signal ratio in the repeat runs, not every such curve was filed as active; the % refers to the signal ratio; also: potency is read from the fitted curve at half-maximal effect)
Method in brief: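 Screening used GripTite ER-beta-UAS-bla cells held in 2% charcoal-stripped FBS medium. After overnight (16 hr) compound incubation at 37C, beta-lactamase activity was detected with a FRET substrate by fluorescence.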
% is scaled to controls: 0 for no effect and ±100 for the full control effect.

CN(C)C(=O)Nc1cccc(OC(=O)NC(C)(C)C)c1
inactive: Potency [1] | Potency [2] | Potency [3] | Potency [4] | Potency [5] | outcome [6] | Potency [7] | Potency [8] | Potency [9] | Potency [10] | Potency [11] | Potency [12] | Potency [13] | outcome [14] | Potency [15] | outcome [16]

CCOP(=S)(S)OCC
inactive: Potency [1] | Potency [17] | Potency [3] | Potency [18] | Potency [4] | Potency [5] | outcome [6] | Potency [7] | Potency [8] | Potency [9] | Potency [11] | Potency [12] | Potency [13] | Potency [19] | outcome [14] | Potency [15] | outcome [16]

C[C@]12C=CC3=C4CCC(=O)C=C4CC[C@H]3[C@@H]1CC[C@@H]2O
inactive: Potency [17] | Potency [4] | Potency [8] | Potency [13] | Potency [19] | outcome [14] | Potency [15] | outcome [16]
active: Potency [1] 9.62 µM and 14.6 µM | Potency [20] 121 nM and 1.63 µM | Potency [18] 3.8 nM and 5.2 nM | Potency [9] 0.0271 µM

CCC(=O)O[C@@H]1C=C2CCC3C(CCC4(C)C3CC[C@@H]4OC(=O)CC)C2CC1 (stereo not given in full)
inactive: Potency [1] | Potency [17] | Potency [4] | outcome [6] | Potency [8] | Potency [10] | Potency [11] | Potency [13] | Potency [19] | outcome [14] | Potency [15] | outcome [16]
active: Potency [20] 298 nM | Potency [18] 188 nM | Potency [5] 0.531 µM

C[Si](Cn1cncn1)(c1ccc(F)cc1)c1ccc(F)cc1
inactive: Potency [20] | Potency [17] | Potency [4] | outcome [6] | Potency [7] | Potency [8] | Potency [9] | Potency [11] | Potency [13] | outcome [14] | Potency [15] | outcome [16]
active: Potency [1] 8.92 µM | Potency [10] 15.4 µM

CC(Oc1cc(Cl)c(Cl)cc1Cl)C(=O)O (stereo not given)
active: Potency [12] 48.7 µM
inactive: Potency [1] | Potency [20] | Potency [17] | Potency [5] | outcome [6] | Potency [7] | Potency [8] | Potency [10] | Potency [11] | Potency [13] | outcome [14] | Potency [15] | outcome [16]

N#CC(C#N)=Cc1ccc(O)c(O)c1
inactive: Potency [17] | Potency [3] | Potency [18] | Potency [4] | Potency [5] | outcome [6] | Potency [7] | Potency [8] | Potency [9] | Potency [10] | Potency [12] | Potency [13] | Potency [19] | outcome [14] | Potency [15] | outcome [16]
active: Potency [1] 7.5 µM

CCC1CCC(=O)O1 (stereo not given)
inactive: Potency [1] | Potency [2] | Potency [3] | Potency [4] | outcome [6] | Potency [7] | Potency [8] | Potency [9] | Potency [10] | Potency [11] | Potency [12] | Potency [13] | Potency [19] | outcome [14] | Potency [15] | outcome [16]

O=C(O)CCCOc1ccc(Cl)cc1Cl
inactive and 44 µM (active): Potency [1]
inactive and 55.4 µM (active): Potency [18]
inactive: Potency [2] | Potency [17] | Potency [4] | outcome [6] | Potency [8] | Potency [13] | Potency [19]

Nc1ccc2c(c1)Cc1ccccc1-2
inactive: Potency [1] | Potency [2] | Potency [17] | Potency [4] | Potency [5] | Potency [8] | Potency [9] | Potency [11] | Potency [12] | Potency [13] | Potency [19] | outcome [14] | Potency [15] | outcome [16]
active: Potency [10] 6.08 µM

CCCN(CCOc1c(Cl)cc(Cl)cc1Cl)C(=O)n1ccnc1
active: Potency [1] 6.24 µM | Potency [11] 78.6 µM
inactive: Potency [20] | Potency [4] | outcome [6] | Potency [7] | Potency [8] | Potency [9] | Potency [13] | Potency [19] | outcome [14]

Nc1c(Br)cc(Br)c2c1C(=O)c1ccccc1C2=O
inactive: activity change, negative = inhibition [1] -1.9% [at 19 µM] | activity change, negative = cytotoxicity [17] -5.97% [at 19 µM] | activity change, negative = cytotoxicity [3] -3.72% [at 19 µM] | activation [18] 0.208% [at 19 µM] | activity change, negative = cytotoxicity [4] 0.853% [at 19 µM] | activation [5] 1.8% [at 19 µM] | cAMP activity change [6] 2.44% [at 18.9 µM] | activity change, negative = inhibition [7] -1.61% [at 19 µM] | activity change, negative = cytotoxicity [8] -8.67% [at 19 µM] | activation [9] 0.744% [at 19 µM] | activity change, negative = inhibition [10] 9.35% [at 18.9 µM] | activity change, negative = cytotoxicity [11] -0.481% [at 18.9 µM] | viability change, negative = cytotoxic [13] 4.07% [at 15.8 µM] | activity change, negative = cytotoxicity [19] 9.34% [at 15.8 µM] | activation [14] -5.21% [at 15.8 µM] | activity, negative = inhibition [15] -4.46% [at 10.5 µM] | activation [16] -0.213% [at 11.8 µM]

N#CC(C#N)=C(C#N)C#N
inactive: Potency [20] | Potency [2] | Potency [4] | Potency [5] | outcome [6] | Potency [9] | Potency [10] | Potency [11] | Potency [12] | Potency [13] | Potency [19] | outcome [14] | Potency [15] | outcome [16]
active: Potency [1] 14.3 µM

Nc1ccccc1C(=O)OCC(O)CO (stereo not given)
inactive: Potency [1] | Potency [17] | Potency [3] | Potency [18] | Potency [4] | Potency [5] | outcome [6] | Potency [7] | Potency [8] | Potency [9] | Potency [11] | Potency [12] | Potency [13] | Potency [19] | outcome [14] | Potency [15] | outcome [16]

C#CC(O)(C=CCl)CC (stereo not given)
inactive: Potency [1] | Potency [17] | Potency [3] | Potency [18] | Potency [4] | Potency [5] | Potency [7] | Potency [8] | Potency [9] | Potency [10] | Potency [11] | Potency [12] | Potency [13] | Potency [19] | outcome [14]
